Source: PubChem BioAssay AID651789 (National Center for Advancing Translational Sciences (NCATS), 2012)
Inconclusive results are not listed. Values without a mark were called inactive. Calls of active or inactive are those of the source. The call rests on the fitted dose curve; in most records, active means well fitted inhibition curve with a large enough effect; inconclusive means small, poorly fitted or top-dose-only effect; inactive means no such curve, though single readings can be large or run the other way.
Potency means the concentration at half of the fitted maximal effect.

Experiment: Acumen qHTS Assay for Inhibitors of the mTORC1 Signaling Pathway in WT MEF Cells: Hit Validation; further: nearly all actives have a fitted effect of over 60% in size;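 on activity change, negative = inhibition: percent of cells above a cutoff set by 7.5 nM rapamycin treated wells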
Settings: Acumen imaging; series mostly up to 37.3 µM; activity change, negative = inhibition: at the top concentration
From the text: The mammalian target of rapamycin (mTOR) is an intracellular serine/threonine kinase Aberrant regulation of mTOR signaling plays a causative role in a number of human diseases, including cancer, benign tumors such as lymphangioleiomyomatosis (LAM) and Tuberous Sclerosis Complex (TSC), and metabolic diseases such as diabetes and obesity. This project aims to identify inhibitors of ribosomal protein S6 (rpS6) phosphorylation. The phosphorylation of rpS6 is a key event downstream of mTOR activation. The assay uses a phospho-specific antibody of phospho-rpS6 to detect inhibitors of mTOR activation. Mutations in the Tsc1 and Tsc2 genes are the underlying genetic lesions responsible for TSC, causing constitutive activation of the mTORC1 pathway and leading to profound effects on cell metabolism. Aberrant metabolism in cancer has recently received significant attention as a target to develop therapeutic agents in the treatment of cancer.1 As Tsc2-/- cells have lost the ability to respond to energy and growth factor deprivation, these cells are unable to properly down regulate cellular biosynthetic processes in response to metabolic stress, and are thus extremely sensitive to glucose deprivation-induced death.2 A central goal of this project is to explore the unique cell survival and metabolic properties of cells with Tsc1 or Tsc2 by screening for compounds that selectively target the Tsc2-/- MEFs by screening both Tsc2-/- and WT MEF cell lines. We hope to better understand these aspects of TSC physiology in order to exploit them for therapeutic benefit.
NIH Molecular Libraries Probe Production Centers Network [MLPCN]
NIH Chemical Genomics Center [NCGC]
Assay Submitter (PI): Blenis, John; Harvard University
For quantitative high throughput analysis of mTORC1 signaling, we developed a cell-based assay for immuno-fluorescence based detection of rpS6 phosphorylation on the Acumen Explorer that will be used a platform for the primary small molecule screen. Mouse embryonic fibroblasts (MEFs) are cultured in 1536-well plates using DMEM + 10% FBS. Twenty-four hrs after plating, test compounds (solubilized in DMSO) are delivered and incubated with the cells for 24 hrs at 37 degree Celsius. Following the incubation, media with compound is aspirated and the cells are fixed in 4% paraformaldehyde (PFA) containing PBS + 0.2% TX-100. Next, PFA is aspirated, cells are washed two times with PBS plus 0.2% TX-100 and the cells are blocked for 1 hr at room temperature (blocking buffer: LiCOR Blocking Buffer plus 0.2% TX-100). This is followed by aspiration and staining with Alexa-488 conjugated-phospho-rpS6 Ser235/236 antibody for 2 hours at room temperature (Cell Signaling Technology # 4803, 1:50 dilution in blocking buffer). Cells are washed two times with PBS plus 0.2% TX-100, and stained with 10 uM propidium iodide (PI) for 20-25 minutes for cell number measurement (1:500 dilution of Hoescht staining is also added for IN Cell imaging). The plates are scanned on the Acumen Explorer laser scanning instrument (TTP Labtech) using the 488nm laser for simultaneous excitation of the Alexa-488 and PI. […] Fluorescence emission from the PI stain is selected using a 575-640 nm band pass filter. The normalized phospho-S6 staining is calculated as the ratio of the integrated Alexa 488 intensity divided by the integrated PI intensity for the single concentration rapamycin control (7.5 nM) and DMSO columns. […] Inhibition of the pathway is defined based on the normalized phospho-S6 intensity in rapamycin treated cells. Active cells are defined as those with a normalized phospho-S6 staining above this threshold, and each treatment is reported as the % positive cells in the well, where thresholds are defined by selecting wells with the highest and lowest signal and differentiating between the % non-active and % active populations. In addition to the pathway specific phospho-S6 endpoint, the number of PI stained cells from the Acumen is recorded as a measure of cell viability. […]
For `COc1ccc(C2=NS(=O)(=O)N(C)C(C(=O)Nc3ccc(OC(F)(F)F)cc3)=C2)cc1`, the “activity change, negative = inhibition” value was 26.6%. With `COc1ccc(Oc2nc3c(C)cccn3c(=O)c2/C=C(\C#N)c2nc3ccccc3[nH]2)cc1` the “activity change, negative = inhibition” value was 4.58%. For `CCN(CC)CCn1c(=N)n(CCOc2ccccc2Cl)c2ccccc21`, the Potency was 9.27 µM (active). With `CC[C@H](CO)Nc1nc(NCc2ccccc2)c2ncn(C(C)C)c2n1` the “activity change, negative = inhibition” value was -51.5%. For `COc1ccc(NC(=O)CSc2c3c(nc4ccccc24)CCC3)c(OC)c1`, the “activity change, negative = inhibition” value was 1.45%. With `O=S(=O)(NCc1nc2cccnc2n1Cc1ccccc1Cl)c1ccc(F)c(Cl)c1` the “activity change, negative = inhibition” value was -18.5%. For `CS(=O)(=O)CCNCc1ccc(-c2ccc3ncnc(Nc4ccc(OCc5cccc(F)c5)c(Cl)c4)c3c2)o1`, the “activity change, negative = inhibition” value was 1.69%. For `COc1ccc(-c2nc(CCNC(=O)c3c(F)cccc3Cl)cs2)cc1`, the “activity change, negative = inhibition” value was 2.92%. With `CCCCOc1ccc(Cn2c(=O)sc3ccccc32)cc1` the “activity change, negative = inhibition” value was 14.4%. For `COc1cccc(-c2nc(SCC(=O)NCC3CCCO3)c(-c3ccc(F)cc3)[nH]2)c1` (stereo not given), the “activity change, negative = inhibition” value was 12.2%. In the case of `CCOC(=O)C1CCN(C(=O)CSc2c3c(nc4ccc(Cl)cc24)CCCC3)CC1`, the “activity change, negative = inhibition” value is reported as -12.9%. For `COc1ccc(CC(=O)Nc2sc3c(c2C(=O)Nc2ccccc2)CCCCC3)cc1`, the Potency was 13.1 µM (active). For `CCCOc1cccc(C2c3c(-c4ccccc4O)n[nH]c3C(=O)N2Cc2ccco2)c1` (stereo not given), the “activity change, negative = inhibition” value was -6.4%. In the case of `CCCCn1c(=N)n(CCOc2ccccc2OC)c2ccccc21`, the Potency is reported as 11.7 µM (active). With `CCOC(=O)c1ccc(NC(=O)c2nc(S(=O)(=O)Cc3ccccc3)ncc2Cl)cc1` the Potency was 6.56 µM (active). For `COc1ccc(-c2ccc(CCC(=O)O)n2-c2ccccc2O)cc1`, the “activity change, negative = inhibition” value was -0.763%. With `COC(=O)c1cc2sc(C)cc2n1Cc1ccccc1` the “activity change, negative = inhibition” value was -15.3%. For `Oc1ccc(NCc2ccccc2OCc2ccc(Cl)cc2)cc1`, the “activity change, negative = inhibition” value was 4.43%. With `O=C(NCC(c1cccs1)S(=O)(=O)c1cccs1)c1ccccc1` (stereo not given) the “activity change, negative = inhibition” value was -4.58%. For `CCOC(=O)CSc1nc2cc3c(cc2c(=O)n1CCCCCC(=O)NCc1ccc2c(c1)OCO2)OCO3`, the “activity change, negative = inhibition” value was -19.6%. In the case of `Cc1cccc(-c2nc3c(cnn3-c3ccccc3)c(=O)n2-c2ccc(Br)cc2)c1`, the “activity change, negative = inhibition” value is reported as -27.2%. With `CC(C)(C)c1ccc(-c2nc(S(=O)(=O)c3ccccc3)c(N3CCOCC3)o2)cc1` the “activity change, negative = inhibition” value was 1.46%. For `Nc1nnc(SCC(=O)Nc2cccc(F)c2)s1`, the “activity change, negative = inhibition” value was 39.6%. For `CCOc1ccccc1NC(=O)CN1C(=O)C(=O)c2ccccc21`, the “activity change, negative = inhibition” value was 13.2%. For `CCc1ccc(S(=O)(=O)c2c(C(=O)c3ccc(C)c(C)c3)cnc3ccccc23)cc1`, the “activity change, negative = inhibition” value was -21.5%. With `Cc1cc(C)c2oc(-c3cccc(NC(=O)COc4ccc([N+](=O)[O-])cc4)c3)nc2c1` the “activity change, negative = inhibition” value was 1.31%. With `COc1ccc(S(=O)(=O)N(CCc2ccccc2)CC(=O)Nc2cccc(OC)c2)cc1` the “activity change, negative = inhibition” value was 3.05%. In the case of `NC(=O)c1ccccc1NC(=O)c1ccc(-c2ccc(Br)cc2)o1`, the “activity change, negative = inhibition” value is reported as -20.5%. In the case of `CCc1ccc(-n2c(=O)c3c4c(sc3n(CC(=O)c3ccc(F)cc3)c2=O)CCC4)cc1`, the Potency is reported as 18.5 µM (active). With `Fc1ccc(Nc2nc3nonc3nc2Nc2cccc(C(F)(F)F)c2)cc1` the Potency was 5.21 µM (active). With `Cc1ccccc1CN1C(=O)C(O)(CC(=O)c2cccc(Br)c2)c2ccccc21` (stereo not given) the “activity change, negative = inhibition” value was 8.36%. With `Cc1c(C2=CCN(S(=O)(=O)c3ccc(Br)cc3)CC2)c2ccccc2n1CC(=O)N1CCCC1` the “activity change, negative = inhibition” value was 1.53%. For `COc1ccc(-n2ncc3c(NCCCOC(C)C)ncnc32)cc1`, the “activity change, negative = inhibition” value was -9.78%. With `CCOc1ccc(Nc2nc(-c3cccc(Cl)c3)c3c(n2)-c2ccccc2OC3)cc1` the “activity change, negative = inhibition” value was -3.01%. For `CCOC(=O)c1c(NC(=O)COc2ccc(OC)cc2)sc(C(=O)N(CC)CC)c1C`, the “activity change, negative = inhibition” value was 8.8%. For `COc1cccc(-n2c(-c3ccc(C)cc3)cc3c2CC(C)(C)CC3=O)c1`, the “activity change, negative = inhibition” value was -25.8%. With `COC(=O)c1ccccc1NC(=O)Cn1c(=O)n(-c2ccc(C)cc2)c(=O)c2ccccc21` the “activity change, negative = inhibition” value was -17.9%. For `Cc1nn(CC(=O)N2CCN(c3ccccc3F)CC2)c(=O)c2cccn12`, the “activity change, negative = inhibition” value was 26.1%. With `CCCOCc1cc(CN2CCN(c3ccccc3OC)CC2)c(O)c2ncccc12` the Potency was 1.47 µM (active). In the case of `COc1ccc(OC)c(Nc2c3c(nc4ccccc24)CCC3)c1`, the Potency is reported as 0.585 µM (active).
